We go through 98 compounds from PubChem BioAssay AID504332 (National Center for Advancing Translational Sciences (NCATS), 2011).

Molecules are shown by their SMILES. The campaign covered roughly 350,000 compounds. About 31,000 (8.9%) were called active. Where a call stands in place of a potency, no number is given. Another 15% or so got no clear call; they are omitted. Calls come from the whole dose curve; as a rule, active = well fitted inhibition curve with a large enough effect; inconclusive = small, poorly fitted or top-dose-only effect; inactive = no such curve, though single readings can be large or run the other way. This excerpt belongs to a sample that is enriched for actives.
Potency is the fitted concentration of half-maximal effect.

Chain of Histone-lysine N-methyltransferase EHMT2 (Homo sapiens) (Q96KQ7 913-1193 limits assumed): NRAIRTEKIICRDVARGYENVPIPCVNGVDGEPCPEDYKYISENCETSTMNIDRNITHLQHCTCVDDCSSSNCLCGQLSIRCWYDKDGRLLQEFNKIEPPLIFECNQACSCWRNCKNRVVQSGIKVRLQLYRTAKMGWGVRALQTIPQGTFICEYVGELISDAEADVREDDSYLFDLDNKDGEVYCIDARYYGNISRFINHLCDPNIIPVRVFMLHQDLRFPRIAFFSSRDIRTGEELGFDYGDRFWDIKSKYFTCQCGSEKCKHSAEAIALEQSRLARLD

The experiment addresses Histone-lysine N-methyltransferase EHMT2 (Homo sapiens) (UniProt Q96KQ7). As to the kind of experiment: qHTS Assay for Inhibitors of Histone Lysine Methyltransferase G9a. Note: nearly all actives have a fitted effect of over 75% in size. As to conditions: G9a H3K9 monomethylation, AlphaScreen, 2 h; series mostly up to 59 µM. The method, boiled down: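 Compounds were preincubated with 20 nM G9a for 15 min, after which biotinylated H3K9 peptide (500 nM) and SAM (20 uM) started a 2 h room-temperature reaction. Monomethylated product was quantified by antibody-based AlphaScreen chemiluminescence.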
For `C/C(=N\NC(=O)Cc1ccccc1[N+](=O)[O-])c1cccnc1`, the activity, negative = inhibition is 79.8% [at 102 µM] (inactive).
As to `CC(C)Oc1ccc(Cc2n[nH]c(=S)n2Cc2ccccc2)cc1Cl`, the Potency is 8.91 µM (active).
Same read-out and setting: next, `O=C(COc1ccc(Cl)cc1[N+](=O)[O-])N1CCCCC1`: “inactive”; `CCCCC(C(=O)OCC(=O)c1ccc(OC)cc1)N1C(=O)c2ccccc2C1=O` (stereo not drawn): “inactive”; `Cc1cccc(C)c1OCC(O)CN1CCCCC1` (stereo not drawn): “inactive”.
Turning to `O=C(Nc1cccc(Br)c1)c1ccc2snnc2c1`, the Potency entry is “inactive”.
Same read-out and setting: next, `CCc1cccc(C)c1NC(=O)COC(=O)CNC(=O)c1cccs1`: “inactive”.
On the same count and under the same terms, next, `COc1ccc(N2CCN(C(=O)COC(=O)c3cccc(S(=O)(=O)Nc4ccccc4OC)c3)CC2)cc1`: 15.8 µM (active); `O=C(O)CCC(=O)NCc1ccc(C(=O)O)cc1`: “inactive”.
Still for that read-out and setting: next, `COc1ccc(/C=N\NC(=O)c2sc(N)nc2C)cc1OC`: “inactive”; `COc1ccc(N(C)S(=O)(=O)c2ccc3c(c2)CC(C)N3C(=O)C2CC2)c(OC)c1` (stereo not drawn): “inactive”; `Cc1cccc(OCC(O)Cn2c(N3CCCCC3)nc3c2c(=O)[nH]c(=O)n3C)c1` (stereo not drawn): “inactive”.
Regarding `Cc1nnc(N2CCCC(C(=O)NCCN(C)C)C2)c2nn(-c3ccccc3)c(C)c12` (stereo not drawn), the Potency entry was “inactive”.
As to `COc1cccc(C2/C(=C(/O)c3ccc(F)cc3)C(=O)C(=O)N2CCN(C)C)c1` (stereo not drawn), the Potency result was “inactive”.
Same read-out and setting: next, `COC(=O)C1=C(C)N(c2ccc(Br)cc2)C(=O)/C1=C\c1ccco1`: “inactive”; `CC(=O)c1c(C)[nH]c(C(=O)N2CCN(S(=O)(=O)c3ccc(F)c(F)c3)CC2)c1C`: “inactive”.
Same read-out and setting: next, `CCOc1ccc(NC(=O)C2CCCN(C(=O)Nc3ccccc3)C2)cc1` (stereo not drawn): “inactive”; `Cc1ccc(C(=O)N2CC(=O)Nc3ccccc32)o1`: “inactive”.
For the compound `CCN(C(=O)Cn1cnc2sc(C)c(S(=O)(=O)N3CCN(c4ncccn4)CC3)c2c1=O)c1ccccc1F`, the Potency result is “inactive”.
For `CC(NC(=O)c1cc2c(=O)n3ccccc3nc2n(C(C)C)c1=N)c1ccccc1` (stereo not drawn), the Potency entry is “inactive”.
On the same count and under the same terms, next, `CC(=O)Nc1ccc(-c2csc(NC(=O)Nc3ccccc3)n2)cc1`: 44.7 µM (active).
Take `COc1ccc(N=Nc2c(-c3ccc(OC)cc3)[nH]oc2=O)cc1`: the Potency was 39.8 µM (active).
Turning to `Cc1ccccc1Nc1scc(-c2ccc(Br)cc2)[n+]1-c1ccccc1C`, the Potency was 20 µM (active).
Still for that read-out and setting: next, `O=C(CN1CCN(Cc2ccccc2)CC1)NC(c1ccccc1)c1ccccc1`: “inactive”.
`Cn1c(SCC(=O)N2CCOCC2)nnc1-c1ccc2ncccc2c1`: the Potency entry is “inactive”.
Still for that read-out and setting: next, `COc1cccc(C(=O)NNC(=O)c2cccc(F)c2)c1`: “inactive”.
Still for that read-out and setting: next, `Cc1cc(Nc2cccc(C(F)(F)F)c2)nc2ccc(NC(=O)c3ccc(=O)[nH]c3)cc12`: “inactive”.
Still for that read-out and setting: next, `O=C(C1COc2ccccc2O1)N(Cc1cccnc1)c1nc2c(F)cc(F)cc2s1` (stereo not drawn): “inactive”.
Take `COC(=O)C1=C(C)N=C2SC(C)C(=O)N2C1/C=C/c1ccccc1` (stereo not drawn): the activity, negative = inhibition was -10.8% [at 102 µM] (inactive).
Regarding `COCc1ccc(C(=O)N2CCc3c([nH]c4ccccc34)C2c2ccccn2)s1` (stereo not drawn), the Potency was 31.6 µM (active).
Still for that read-out and setting: next, `Cc1c(NC(=O)C(C)Oc2cccc(Cl)c2)c(=O)n(-c2ccccc2)n1C` (stereo not drawn): “inactive”.
Same read-out and setting: next, `Cc1oc2c(c1C(=O)Nc1ccc(F)c(F)c1)C1=NCCN1C=N2`: “inactive”; `CN(C(=O)CSc1nnnn1-c1ccccc1)C1CCCCC1`: “inactive”.
Same read-out and setting: next, `COc1ccc(F)cc1C(=O)COC(=O)c1n[nH]c(=O)c2ccccc12`: “inactive”; `Cc1ccc(-n2ncc3c(N4CCC(C(N)=O)CC4)ncnc32)cc1`: “inactive”; `COc1ccc(CN2CCc3nc(Nc4ccccc4)ncc3C2)c(OC)c1OC`: “inactive”.
Take `CN(C(=O)c1ccc2c(c1)N(Cc1cccc(Cl)c1)C(=O)c1ccccc1S2=O)C1CCCCC1` (stereo not drawn): the Potency result was “inactive”.
The same measure, in the same setting: next, `O=C(CN1CCN(S(=O)(=O)c2ccc(F)cc2)CC1)Nc1ccccc1F`: “inactive”; `CCC(=O)/C=C1\Sc2ccccc2N1CC`: 50.1 µM (active); `CCN(CC)S(=O)(=O)c1ccc(N2CCOCC2)c(NC(=O)C2CSC3(C)CCC(=O)N23)c1` (stereo not drawn): “inactive”.
Still for that read-out and setting: next, `CC(=O)c1ccc(S(=O)(=O)NC2CC(=O)N(c3ccc4c(c3)OCCO4)C2)cc1` (stereo not drawn): “inactive”; `O=C(COc1ccccc1[N+](=O)[O-])N/N=C/c1ccc[nH]1`: “inactive”; `CCCc1nn2c(=O)cc(COC(=O)c3ccc(NC(=O)COc4ccc(F)cc4)cc3)nc2s1`: “inactive”.
Still for that read-out and setting: next, `CCCCn1c(CNC(=O)C23CC4CC(CC(C4)C2)C3)nnc1SCC(=O)Nc1ccc(C)cc1`: “inactive”; `O=C(CNC(=O)c1ccc(Br)o1)NCC1CCCO1` (stereo not drawn): “inactive”.
On to `Cc1cc(O)ccc1-c1cnc2ccccc2n1`, for which the Potency is 14.1 µM (active).
For `CNCC(O)CN1CCN(c2ccccc2OC)CC1` (stereo not drawn), the Potency was 50.1 µM (active).
Same read-out and setting: next, `COc1cccc(-c2nc(CS(=O)(=O)CC(=O)NCCc3ccc(OC)c(OC)c3)c(C)o2)c1`: “inactive”.
Same read-out and setting: next, `CCc1nc2ccc(C(=O)N3CCN(c4cc(Cl)ccc4C)CC3)cc2nc1CC`: “inactive”.
Still for that read-out and setting: next, `CCOc1ccccc1N(C)C(=O)c1cc2c(s1)-c1ccccc1OC2`: “inactive”.
In the case of `CSc1nnc(-c2ccncc2)n1CCCN1CCCC1=O`, the Potency is 50.1 µM (active).
Same read-out and setting: next, `COc1ccc(OC)c(CCNC(=O)CCn2ccc3cc(S(=O)(=O)N4CCCC4)ccc32)c1`: “inactive”.
Consider `CN(CC(=O)NCCc1ccc(F)cc1)CC(=O)Nc1ccc(F)c(F)c1F`, for which the activity, negative = inhibition was -24.2% [at 102 µM] (inactive).
With `CCOc1ccc(/C=N/NC(=O)CSc2ccccn2)cc1O`, the activity, negative = inhibition was 6.98% [at 102 µM] (inactive).
As to `Cn1c(=O)[nH]c(=O)c2c1[nH]c(=S)n2Cc1ccccc1`, the activity, negative = inhibition is -14.7% [at 2.33 µM] (inactive).
As to `COc1ccc([N+](=O)[O-])cc1C1NN=C(c2cccc3ccccc23)S1` (stereo not drawn), the Potency was 28.2 µM (active).
For `Cc1ccc(CNC(=O)c2c(-c3ccccc3)noc2C)cc1`, the Potency result is “inactive”.
On the same count and under the same terms, next, `C=CCO/N=C/C1=C(O)C(C(=O)OC)C(C)(C)CC1=O` (stereo not drawn): 15.8 µM (active); `CC(C)(C)c1ccc(S(=O)(=O)N2CCN(C(=O)c3cc(-c4ccc(Br)cc4)n[nH]3)CC2)cc1`: “inactive”.
The same measure, in the same setting: next, `O=S(=O)(c1ccc(Cl)cc1)c1nnn2c1nc(NC1CCCC1)c1sccc12`: “inactive”; `N#C/C(=C\c1cccc(F)c1)c1nc(-c2cc3c(ccc4ccccc43)oc2=O)cs1`: “inactive”.
As to `CC(C)=CCCC(C)CN1CCC(n2nccc2NC(=O)c2ccccc2)CC1` (stereo not drawn), the activity, negative = inhibition is 12.5% [at 102 µM] (inactive).
For `COc1ccc(/C=C/C(=O)Nc2ccc3c(c2)OCCO3)cc1OC`, the Potency result was “inactive”.
Consider `O=C(Nc1cccc2cccnc12)c1cccc(Cl)c1`, for which the Potency entry is “inactive”.
As to `O=C(CCS(=O)(=O)c1ccccc1)NC1CCCC1`, the activity, negative = inhibition was -7.56% [at 102 µM] (inactive).
`NC(=O)C1CCN(C(=O)c2cccc(NC(=O)c3nsc4ccccc34)c2)CC1`: the Potency entry was “inactive”.
The same measure, in the same setting: next, `CC(NC(=O)C(=O)Nc1nccs1)c1ccccc1` (stereo not drawn): 50.1 µM (active).
The same measure, in the same setting: next, `Cn1c(C(=O)Nc2cccc(C(F)(F)F)c2)cc2c(=O)n3ccccc3nc21`: “inactive”; `CC1CCCC(C)N1C(=O)CN1CCN(c2nc(-c3ccc(F)cc3)cs2)CC1` (stereo not drawn): “inactive”.
As to `CCN(CC)CCn1cnc2c1c(=O)[nH]c(=O)n2Cc1ccccc1`, the activity, negative = inhibition was 20.1% [at 2.33 µM] (inactive).
Consider `O=C(NCCCN1CCOCC1)c1cc(-c2ccc(Cl)cc2)on1`, for which the Potency result is “inactive”.
On the same count and under the same terms, next, `Cc1cccc(Oc2c([N+](=O)[O-])c(=O)n(C)c3ccccc23)c1`: 44.7 µM (active).
As for `O=c1oc(/C=C/c2ccccc2)nc2ccccc12`, the activity, negative = inhibition is 15% [at 102 µM] (inactive).
For `O=C1CCCC(O)=C1C=NCCc1ccccc1`, the Potency entry was “inactive”.
On the same count and under the same terms, next, `COC(=O)c1cc(NC2c3ccccc3C(=O)N2c2ccc(Cl)cn2)cc(C(=O)OC)c1` (stereo not drawn): “inactive”.
On the same count and under the same terms, next, `CCOc1ccc(S(=O)(=O)NCCC(=O)N2CCCCCCC2)cc1`: “inactive”; `Cc1ccc(N(Cc2cc(=O)[nH]c3ccccc23)C(=O)CCl)cc1`: 11.2 µM (active).
As for `Cc1cccc(NC(=O)CN2C(=O)c3ccccc3C2=O)c1C`, the Potency result is “inactive”.
Same read-out and setting: next, `CNc1ccc(SC#N)cc1`: 44.7 µM (active).
On the same count and under the same terms, next, `CC(Oc1cc2oc(=O)c3c(c2cc1Cl)CCCC3)C(=O)NCc1ccncc1` (stereo not drawn): “inactive”; `COc1ccc(S(=O)(=O)Nc2ccccc2C(=O)N2CCCC2)cc1C`: “inactive”; `COc1cccc(CNC(=O)C2CCN(S(=O)(=O)c3ccc4c(ccn4C)c3)CC2)c1`: “inactive”.
On the same count and under the same terms, next, `O=C(O)c1cccc(S(=O)(=O)Nc2ccc(O)cc2Sc2nc3ccccc3s2)c1`: 7.94 µM (active).
In the case of `COc1ccc(C)cc1NC(=O)CCS(=O)(=O)c1cccc2nonc12`, the activity, negative = inhibition is -1.53% [at 102 µM] (inactive).
Regarding `O=S(=O)(c1ccc(F)cc1)N1CCN(Cc2ccccc2C(F)(F)F)CC1`, the Potency was 10 µM (active).
`N#C/C(=C/c1ccc(N2CCOCC2)o1)C(=O)N1CCOCC1`: the Potency was 7.94 µM (active).
On the same count and under the same terms, next, `Cc1ccc(S(=O)(=O)CC(=O)Nc2nnc(C)s2)cc1`: “inactive”; `c1nnc2c3c4c(sc3ncn12)CCC4`: “inactive”; `CC(NS(=O)(=O)c1ccc(OCC(=O)N2CCCC2)cc1)c1ccccc1` (stereo not drawn): “inactive”.
For `Cc1cccc(C(=O)N2CCc3cc(CNC(=O)Cc4ccc(F)cc4)ccc32)c1`, the Potency entry is “inactive”.
For `CCOc1ccc2c(c1)c(=O)c(S(=O)(=O)c1ccc(C)cc1)cn2CC`, the Potency entry is “inactive”.
As for `O=C(Nc1ccc2ccccc2c1)/C(=C/c1cccc(Br)c1)NC(=O)c1ccco1`, the activity, negative = inhibition was 11.4% [at 102 µM] (inactive).
As for `Cc1ccc(C(=O)NC(=S)NCc2cccnc2)cc1`, the activity, negative = inhibition was -24.2% [at 102 µM] (inactive).
With `Cc1ccc(F)cc1NC(=O)CCSc1nc(-c2ccco2)cc(C(F)(F)F)n1`, the Potency entry was “inactive”.
On the same count and under the same terms, next, `Cc1ccc(NS(=O)(=O)c2ccc(C)c(NC(=O)COc3ccc4ccccc4c3)c2)c(C)c1`: 35.5 µM (active); `COc1ccc(CCNC(=O)c2cn(C)c3ccc(S(=O)(=O)N(C)C4CCCCC4)cc3c2=O)cc1OC`: “inactive”; `Cc1cc(F)ccc1NS(=O)(=O)c1ccc(-n2cccn2)cc1`: “inactive”.
Regarding `O=C(CN1C(=O)COc2ccccc21)Nc1ccc(F)cc1`, the Potency was 31.6 µM (active).
